# Bioassay records (PubChem)
# A selection: hits, their analogues and other compounds. The true share with any hit is near 9.4%.
# Pf growth 48h: inhibits P. falciparum growth in the first generation, 48 h | 310,000 compounds, 5.9% hits | P. falciparum luciferase growth in erythrocytes, 48 h | AID 504832 | Potency, µM (series often up to 28.7 µM), usual class: inhibitors
#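 A one-generation exposure of luciferase-tagged malaria parasites in RPMI 1640/Albumax erythrocyte culture, 37 C and 5% CO2. Inhibition is inferred from decreased luminescence after adding detection reagent.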
# SARS PLpro yeast: blocks SARS-CoV papain-like protease in a yeast assay | S. cerevisiae expressing SARS-CoV PLpro, growth rescue | Potency, µM (series often up to 32.9 µM), hits mostly activators | 330,000 compounds, 0.19% hits; calls by dose curve; note: nearly all actives have a fitted effect of over 55% in size
# AMA1 RON2 block: inhibitors of Plasmodium falciparum AMA1-RON2 interaction; 360,000 compounds, 0.2% hits; AID 720542; AlphaScreen AMA1-biotinylated RON2 peptide binding; Potency, µM (highest dose often 58.2 µM), most hits filed as inhibitors; note: nearly all actives have a fitted effect of over 45% in size
#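 AMA1 (3D7) with his tag at 25 nM final met compounds first, then biotinylated RON2 peptide at 25 nM; detection used donor plus acceptor beads, 10 µg/mL apiece, read by AlphaScreen after 30 min at room temperature.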
# Pf growth 96h: P. falciparum growth inhibition at 96 hour, primary screen for plastid delayed-death inhibitors; P. falciparum luciferase reporter growth, 96 h; Potency, µM (highest dose often 28.7 µM), usual class: inhibitors; 320,000 compounds, 6.9% hits; AID 504834
#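 Compounds incubated with erythrocytes infected by luciferase-expressing P. falciparum (2% hematocrit, 0.05% parasitemia final) for 96 hours, 37 C in 5% CO2. Growth inhibition scored as decreased luciferase luminescence.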
# Numbers stand for hits; n = inactive; u = inconclusive; x = no result given; [ ] = another dose, or the depositor's remark. Unless noted, calls come from the whole dose curve; as a rule, active = well fitted curve in the direction sought with a large enough effect; inconclusive = small, poorly fitted or top-dose-only effect, or another doubt; inactive = no such curve, though single readings can be large; an effect the other way counts as inactive or inconclusive.
SMILES,Pf growth 48h,SARS PLpro yeast,AMA1 RON2 block,Pf growth 96h
Cc1ccc(Nc2ccc(C(=O)O)cc2[N+](=O)[O-])cc1,x,n,n,9.3µM
CCN(CC)C(=O)CSc1nc2ncccc2[nH]1,n,n,n,11.7µM
Cc1cccc2cc(CN(Cc3ccco3)C(=O)Nc3cccc(C#N)c3)c(Cl)nc12,9.3µM,n,n,13µM
O=C(c1ccccc1)N1CCN(C2c3cccc4cccc(c34)C2NS(=O)(=O)c2ccccc2)CC1 (stereo not given),6.57µM,n,n,4.15µM
O=S(=O)(Cc1ccccc1)NCCc1ccc(F)cc1,n,n,n,n
O=C(CCC1N=C2c3ccccc3N=C(SCC(=O)NCC3CCCO3)N2C1=O)NCc1ccc(F)cc1 (stereo not given),n,n,n,u
Cc1ccccc1OCCN(C#N)c1nc(N(C)C)nc(N(C)C)n1,11.7µM,n,n,n
C=CCSc1nnc(NC(=O)c2ccc3c(c2)OCCO3)s1,x,x,n,x
O=C(Nc1ccc(Cl)cc1)c1ccc(CN2CCc3ccccc3C2)cc1,n,n,n,u
COc1ccccc1CN(Cc1nc2ccccc2c(=O)[nH]1)S(=O)(=O)c1ccc2ccccc2c1,5.9µM,n,n,n
CCN(CC)CC(=O)N1c2ccccc2CCc2ccc(NC(=O)c3cc(OC)c(OC)c(OC)c3)cc21,12µM,n,n,9.3µM
Cc1c2cnn(CC(=O)O)c(=O)c2c(C)n1Cc1ccccc1,x,n,n,n
Cc1cc(C)c(OCC(=O)Nc2ccc(S(=O)(=O)N3CCCC3)cc2)c(C)c1,u,n,n,u
Cc1cccc(OCc2nc(C#N)c(N3CC(C)CC(C)C3)o2)c1 (stereo not given),x,n,u,13.1µM
COCCn1c(=NC(=O)c2ccc(S(=O)(=O)N3CCOCC3)cc2)sc2cc(S(N)(=O)=O)ccc21,u,n,n,8.3µM
COc1cc2c(N3CCOCC3)cc(O)c(CC(=O)Nc3ccccc3)c2cc1OC,u,n,n,n
CCN(CC)CCNC(=O)c1c(O)c2ccccc2n(Cc2ccccc2)c1=O,11.7µM,n,n,4.15µM
COc1cc(/C=C/CNC[C@H]2O[C@@H](n3cnc4c(=O)[nH]c(N)nc43)[C@H](O)[C@@H]2O)ccc1O,x,x,n,x
COc1ccc(C)cc1NC(=O)c1nnn(Cc2cc(C)ccc2C)c1N,x,n,n,5.2µM
O=[N+]([O-])c1ccc(N2CCNCC2)cc1NCc1ccco1,n,n,n,n
COc1ccccc1CN(Cc1nc2ccccc2c(=O)[nH]1)C(=O)Nc1cccc(C)c1,x,n,n,9.3µM
NC(=O)CCC(=O)N1CCCC(C(=O)c2ccc(C(F)(F)F)cc2)C1 (stereo not given),n,n,n,13.1µM
COc1ccc(CNC(=O)CCC2N=C3c4ccccc4N=C(SCC(=O)NCC4CCCO4)N3C2=O)cc1 (stereo not given),u,n,n,13.1µM
CNc1nc(SCc2ccc(C)cc2)nc2c1CCCC2,7.38µM,n,n,13.1µM
Cc1cccc(NC(=O)c2ccccc2[N+](=O)[O-])n1,n,n,n,n
SMILES,Pf growth 48h,SARS PLpro yeast,AMA1 RON2 block,Pf growth 96h
CCN(CC)C(=O)COc1ccc2c(c1)C(=O)CC(C)(C)O2,n,n,n,9.28µM
CCCc1cc(=O)oc2c3c(cc(OCC(=O)NCc4ccccn4)c12)OC(C)(C)CC3,11.7µM,n,n,14.7µM
Cc1cc(C)c2cc(C(c3nnnn3CC3CCCO3)N3CCN4CCCC4C3)c(=O)[nH]c2c1 (stereo not given),15µM,n,n,n[5.75 µM]
COc1cc(N(Cc2ccccc2)Cc2ccccc2)c2ncn(C(C)C)c2c1,5.86µM,n,u,7.38µM
CCc1nc(N2CCN(C(=O)c3ccccc3)CC2)c(C#N)c2c1COC(C)(C)C2,9.3µM,n,n,u
CCCN(CCC)CCCNC(=O)C1c2cc(OC)c(OC)cc2C(=O)N(C)C1c1cccs1 (stereo not given),x,n,n,n
COCCN1Cc2cccc(C(=O)NCCCN3CCCC3=O)c2C1=O,n,n,n,n
COc1ccc(C(=S)N2CCOCC2)cc1OC(=O)c1ccccc1,n,n,n,n
Cc1cccc(N(C(=O)CS(=O)CC(=O)Nc2ccc3c(c2)OCO3)C(C)C(=O)NC2CCCC2)c1C (stereo not given),n,n,n,u
COc1cccc(OC)c1C(=O)NC(=S)Nc1ccc2oc(=O)ccc2c1,3.29µM,n,n[2.32 µM],1.85µM
CC(=O)c1ccc(NC(=O)CCCN2C(=O)C(c3ccccc3)Oc3cccnc32)cc1 (stereo not given),u,n,n,u
Cc1ccc(NC(=O)COC(=O)/C=C/c2cccs2)cc1,n,n,n,n
CN(Cc1nc2ccccc2n1C)S(=O)(=O)c1ccc(Cl)cc1,n,n,n,n
